The list is not random: actives were taken first. Their share in the collection is about 0.86%.
TAR Tat displ – HIV-1 TAR-Tat binding disruption. HIV-1 TAR RNA, Tat peptide displacement FRET; active compounds read high. z-score (concentration not given with the values). 0.6% of 100,000 active. AID 1259389; active means z-score of 3 or more in at least 2 runs
CDC25B CDK2 inh – human CDC25B-CDK2/CyclinA binding inhibition; z-score (test concentration not listed); 0.72% of 94,000 active; HTRF CDC25B-CDK2/CyclinA binding, anti-His/anti-Flag; active compounds read high; P30305+P24941; AID 1259370; in the data active means z-score above about 3.2
Of the large screens only hits and unclear results are named; the others gave an inactive call; ! = not active in a repeat.

O=C(Cc1c(C(=O)O)[nH]c2ccc(Cl)cc12)Nc1cccnc1	none (no result: TAR Tat displ)
CC1CCc2c(cnc3c(C(=O)NCc4ccco4)cnn23)C1 (stereo not drawn)	none (no result: CDC25B CDK2 inh)
CCc1cc2c3c([nH]c2cc1S(=O)(=O)N(CC)CC)CC(C)(C)CC3=O	none (no result: CDC25B CDK2 inh)
O=C(c1ccc2c(c1)C(=O)c1ccccc1-2)c1ccccc1Br	none (no result: TAR Tat displ)
CCOc1ccc(N2CSC3=C(C#N)C(c4ccco4)CC(=O)N3C2)cc1 (stereo not drawn)	CDC25B CDK2 inh 5.09
CCCCN1COc2c(cc(Cl)c3cccnc23)C1	CDC25B CDK2 inh 17
Cc1ccc(-n2cc3c(c2-c2ccc(Br)cc2)c(=O)n(C)c(=O)n3C)cc1	none
Cc1ccc(Nc2ncnc3ccccc23)cc1C	CDC25B CDK2 inh 11! (no result: TAR Tat displ)
Cc1ccc2ncnc(Nc3ccc(C)c(C)c3)c2c1	none (no result: TAR Tat displ)
N=C1C(c2nc3ccccc3[nH]2)=C(O)CN1c1ccc(S(N)(=O)=O)cc1	TAR Tat displ 4.4
Cc1ccc(S(=O)(=O)Nc2ccc3c(c2)sc(=O)n3C)c(C)c1	none (no result: CDC25B CDK2 inh)
Cn1cnc2cc(NCc3ccco3)ccc21	CDC25B CDK2 inh 16.8
COC(=O)c1sc2ccc(N)cc2c1OC	CDC25B CDK2 inh 5.4
COc1ccc(CN2CSC3=C(C#N)C(c4ccc(Cl)cc4)CC(=O)N3C2)cc1 (stereo not drawn)	CDC25B CDK2 inh 3.8
Cc1cc(C)nc(SN=C2C=C(Cl)C(=O)C(Cl)=C2)n1	CDC25B CDK2 inh 15 (no result: TAR Tat displ)
Cc1nc(-c2cccs2)c(CC(=O)N2CCCC2)s1	none
Cc1ccc(S(=O)(=O)Nc2ccc(O)c3ncccc23)cc1	CDC25B CDK2 inh 14.5
CCOc1ccccc1-n1nnc(-c2nc(-c3cccs3)no2)c1N	none (no result: CDC25B CDK2 inh)
CC(C)n1cnc2nc(CSc3ccc(NC(=O)COc4ccc(Cl)cc4)cc3)cc(=O)n21	none
O=C(NCc1ccco1)c1ccc2nc(-c3cccs3)c(-c3cccs3)nc2c1	none (no result: CDC25B CDK2 inh)
O=c1[nH]c(SCc2c(F)cccc2Cl)nc2c1CCC2	TAR Tat displ 8.6
COc1ccc(/C=C(\C#N)C(N)=S)cc1	none (no result: TAR Tat displ)
N#CC1=C2SCN(C3CCCC3)CN2C(=O)CC1c1ccc(Cl)cc1 (stereo not drawn)	none
COC(=O)CCc1ccc(OCC(O)CNC(C)C)cc1 (stereo not drawn)	none (no result: CDC25B CDK2 inh)
CCC(=O)N1CCc2cc(Br)cc(S(=O)(=O)CCC(=O)N3CCCCC3)c21	none (no result: TAR Tat displ)
CN(C)CCNC(=O)c1ccc(NC2=NC3CS(=O)(=O)CC3S2)cc1 (stereo not drawn)	none (no result: CDC25B CDK2 inh)
Nc1ccc2nc(-c3ccc(Cl)cc3)[nH]c2c1	TAR Tat displ 5.1
O=C(Nc1cccc2cccnc12)c1ccco1	CDC25B CDK2 inh 5.6
CSc1nc2c(c(Nc3ccc(O)c(C(=O)O)c3)n1)CCC2	TAR Tat displ 18
O=C(NCC(c1cccs1)S(=O)(=O)c1ccc(Cl)cc1)C(=O)NC1CCCC1 (stereo not drawn)	none (no result: CDC25B CDK2 inh)
Cn1c(=O)c2cc(C(=O)NCCCN3CCCC3)sc2c2ccccc21	none
Cc1cc2n(n1)CCCN2C(=O)CCC(=O)NCCCOC(C)C	TAR Tat displ 4.3 (no result: CDC25B CDK2 inh)
CCc1ccc(NS(=O)(=O)c2cc(-c3ccc(=O)[nH]n3)cc(C)c2C)cc1	none (no result: CDC25B CDK2 inh)
COc1ccc(Br)cc1C1CC(=O)N2CN(c3ccccc3F)CSC2=C1C#N (stereo not drawn)	none
O=C1c2cccc3c(N4CCOCC4)ccc(c23)C(=O)N1c1cccc(O)c1	none
O=C1NC(=O)/C(=C/c2ccc(-c3ccc(F)cc3O)o2)S1	none (no result: TAR Tat displ)
Cn1c(=O)c2cc(C(=O)NC3CCCC3)sc2c2ccccc21	CDC25B CDK2 inh 3
CCSc1nc2c(c(=O)[nH]1)C(c1cccnc1)C1=C(CCCC1=O)N2 (stereo not drawn)	none (no result: TAR Tat displ)
CCOC(=O)c1nc2ccccc2[nH]c1=O	CDC25B CDK2 inh 18
COC(=O)c1sc2ccc(N)cc2c1OCC(C)C	none
N=C1C(c2nc3ccccc3[nH]2)=C(O)CN1c1ccc(F)cc1	none
CC(C)NCC(O)COc1ccc(COCCOC(C)C)cc1 (stereo not drawn)	CDC25B CDK2 inh 5.2
CCOCc1nc2sc(C)c(-c3ccccc3)c2c(=O)[nH]1	none
CCC1CCCCN1S(=O)(=O)c1ccc2[nH]c(=O)ccc2c1 (stereo not drawn)	TAR Tat displ 6.5 (no result: CDC25B CDK2 inh)
O=C1CCCN1CCCNc1nc2ccccc2c2nc(-c3ccncc3)nn12	none
NC(=O)c1nc(Nc2ccccc2)sc1NC(=O)Cc1cccs1	none (no result: CDC25B CDK2 inh)
Cc1ccc(S(=O)(=O)Nc2ccc(Cl)c3cccnc23)cc1	none
O=c1cc(CSc2ccc(Cl)cc2)[nH]n1-c1ccccc1	none
CC(C)n1cnc2cc(NCc3ccco3)ccc21	CDC25B CDK2 inh 7.83
Cc1nc2ccccn2c1-c1ccnc(SCC(=O)Nc2ccc(C(F)(F)F)cc2)n1	none (no result: TAR Tat displ)
N#CC1=C2SCN(c3ccccc3)CN2C(=O)CC1c1cccs1 (stereo not drawn)	CDC25B CDK2 inh 16.9
O=C(Nc1cnc2ccccc2c1)c1ccco1	none (no result: CDC25B CDK2 inh)
Cc1c(C(=O)N2CCCCC2)c(S(=O)(=O)NC2CCCc3ccccc32)c(C)n1C (stereo not drawn)	none (no result: CDC25B CDK2 inh)
Cc1csc2nc(COc3ccccc3)cc(=O)n12	none
O=c1c(O)cccc2c([C@H]3Oc4cc(O)cc(O)c4C[C@H]3O)cc(O)c(O)c12	TAR Tat displ 12 (no result: CDC25B CDK2 inh)
Cn1c(=O)n(Cc2ccccc2)c(=O)c2c1nc1n2CCN1c1ccc(F)cc1	none (no result: CDC25B CDK2 inh)
C[C@@H]1O[C@@H](OC[C@H]2O[C@@H](Oc3c(-c4ccc(O)c(O)c4)oc4cc(O)cc(O)c4c3=O)[C@H](O)[C@@H](O)[C@@H]2O)[C@H](O)[C@H](O)[C@H]1O	TAR Tat displ 11 (no result: CDC25B CDK2 inh)
Nc1ccc(-c2nc3c(Cl)c(N)ccc3[nH]2)cc1	TAR Tat displ 3.7
Cc1nn(CC(=O)NCCCOC(C)C)c(=O)c2c1sc1ccccc12	none
CCOc1ccc(C2CC(=O)N3CN(CCO)CSC3=C2C#N)cc1 (stereo not drawn)	none
Cc1ccnc(N2C(=O)c3ccccc3C2Nc2ccccc2)c1 (stereo not drawn)	none
CC1CC(C)CN(c2cc(NCC(=O)O)c3c4c(onc24)-c2ccccc2C3=O)C1 (stereo not drawn)	CDC25B CDK2 inh 12
O=C(O)/C=C/C(=O)Nc1ccc(C(F)(F)F)cc1NC(=O)/C=C/C(=O)O	none (no result: TAR Tat displ)
COc1ccc(Cl)c(Cn2cnc3c2c(=O)n(C)c(=O)n3C)c1	none (no result: TAR Tat displ)
COc1cc(C2CC(=O)N3CN(Cc4ccccc4)CSC3=C2C#N)ccc1O (stereo not drawn)	CDC25B CDK2 inh 4
CCn1nc(SC)n2c(=O)c3c(nc12)-c1ccccc1CC3(C)C	none
O=C1c2ccccc2-c2onc3c(N4CCN(c5ccccn5)CC4)cc(NCc4ccco4)c1c23	none
CCOc1ccc(C2/C(=C(/O)c3ccc(C)cc3)C(=O)C(=O)N2c2cccnc2)cc1 (stereo not drawn)	none
CCCSCCCNC(=O)C1=C(C)C(=O)OC12CCCCC2	none
CSc1cccc(NC(=O)Nc2nc3ccccc3s2)c1	none
CCN1CCN(c2cc3c(cc2F)c(=O)c(S(=O)(=O)c2ccccc2)cn3CC)CC1	none (no result: CDC25B CDK2 inh)
O=C(/C=C/c1ccco1)Nc1ccc(C(=O)O)cc1NC(=O)/C=C/c1ccco1	CDC25B CDK2 inh 17 (no result: TAR Tat displ)
CSc1ncc(C(=O)Nc2cccc(F)c2)c(C(F)(F)F)n1	none (no result: CDC25B CDK2 inh)
Cc1ccc2oc(SCc3noc(CCC(=O)Nc4cc(C)on4)n3)nc2c1	none (no result: CDC25B CDK2 inh)
COc1cccc(-c2nc3c(c(=O)[nH]2)Cc2ccccc2O3)c1O	none
COCC1=CC2CC(C1)C[B-]1(C2)Oc2cccc3ccc[n+]1c23 (stereo not drawn)	CDC25B CDK2 inh 5.2 (no result: TAR Tat displ)
CN1CCN(CCNC(=O)C2CCN(c3ccc(Cl)cc3)C2=O)CC1 (stereo not drawn)	none (no result: CDC25B CDK2 inh)
COc1ccc(OC)c(C2/C(=C(\O)c3ccccc3)C(=O)C(=O)N2c2cccnc2)c1 (stereo not drawn)	none
CSc1ccc(C2CC(=O)Nc3c2c(C)nn3-c2nncc(-c3ccc(C)cc3)n2)cc1 (stereo not drawn)	none
Cc1nn2c(=O)cc(CN(C)c3ccccc3)nc2s1	none (no result: CDC25B CDK2 inh)
O=C(O)c1ccc2c3c(ccc(C(=O)O)c13)C(=O)NC2=O	none
